Source: PubChem BioAssay (NCATS)
Records with an inconclusive call do not appear. The source made the active and inactive calls. Calls come from the whole dose curve; as a rule, active = well fitted cell-killing curve with a large enough effect; inconclusive = small, poorly fitted or top-dose-only effect, or effect the other way; inactive = flat fitted curve, though single readings scatter.

system: CAOV3; assay: Primary qHTS to identify gynecologic anti-cancer compounds using libraries of approved drugs and bioactive compounds (AID 1345084); details: Gynecologic cancer cell panel viability, ATPlite luminescence, 48 h; series mostly up to 57.5 µM; activity change, negative = cytotoxicity: at the top concentration; note: nearly all actives have a fitted effect of over 55% in size
Procedure, shortened: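 Cells, 1,000 per well, were allowed to settle for 16 h at 37 C before compound addition. Five concentrations were tested for 48 h, and viability was read by ATPlite luminescence after 15 min at room temperature.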
% is set by controls: 0 for no effect and ±100 for the full control effect.

Compound	activity change, negative = cytotoxicity
CC(C)=CCC/C(C)=C/CO[C@@H]1O[C@H](CO[C@@H]2O[C@@H](CO)[C@H](O)[C@H]2O)[C@@H](O)[C@H](O)[C@H]1O	7.64% [at 25.3 µM] (inactive)
O=C(c1ccc(Cl)c([N+](=O)[O-])c1)N1CCN(c2ccccc2F)CC1	-16.9% (inactive)
COc1cc(O)c2c(c1Cl)CC(C)OC2=O (stereo not given)	-0.587% (inactive)
CCCCNc1nc(N)c2[nH]c(=O)n(Cc3ccc(OCCN(C)C)nc3)c2n1	-5.73% (inactive)
CC(O)C(=O)/C=C/C=C/C(=O)OC1C=C2COC(=O)C2(O)C2(C)CCCC(C)(C)C12 (stereo not given)	-2.69% [at 25.3 µM] (inactive)
CC1(C)CC[C@]2(C(=O)O)CC[C@]3(C)C(=CCC4[C@@]5(C)CC[C@H](O[C@@H]6O[C@H](C(=O)O)[C@@H](O)[C@H](O[C@@H]7O[C@H](CO)[C@H](O)[C@H](O)[C@H]7O)[C@H]6O[C@@H]6O[C@H](CO)[C@@H](O)[C@H](O)[C@H]6O)C(C)(C)C5CC[C@]43C)[C@@H]2C1 (stereo not given in full)	0.251% [at 6.55 µM] (inactive)
CC(=O)OC(C)(C)/C=C/C(=O)[C@](C)(O)C1[C@H](O)C[C@@]2(C)[C@@H]3CC=C4[C@@H](C[C@H](O[C@@H]5O[C@H](CO)[C@@H](O)[C@H](O)[C@H]5O)C(=O)C4(C)C)[C@]3(C)C(=O)C[C@]12C (stereo not given in full)	-4.43% [at 25.3 µM] (inactive)
CC1=CC(=O)CC(C)(C)[C@@]1(O)/C=C/C(C)O[C@@H]1O[C@H](CO)[C@@H](O)[C@H](O)[C@H]1O (stereo not given in full)	22.6% [at 25.3 µM] (inactive)
CC(C)C1NC(=O)C(CC2(O)c3ccccc3N3C(=O)C(Cc4ccccc4)NC32)NC1=O (stereo not given)	-4.05% [at 25.3 µM] (inactive)
OC[C@@]1(O)CO[C@H](OC[C@H]2O[C@@H](OC(CCCCc3ccc(O)cc3)CCc3ccc(O)cc3)[C@H](O[C@H]3OC[C@](O)(CO)[C@H]3O)[C@@H](O)[C@@H]2O)[C@@H]1O (stereo not given in full)	-3.21% [at 25.3 µM] (inactive)
